The results in this text go back to ChEMBL document CHEMBL1961873, “Compounds: GSK PKIS; Assays: Nanosyn kinase panel” (2012).

The target of test [1] is Sphingosine kinase 1 (Homo sapiens) (UniProt Q9NYA1). The following applies: at 1 µM.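 Note: mean SPHK1 inhibition value reported from the GSK PKIS kinase panel screen.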
For test [2], the target named is T1, Sphingosine kinase 2 (Homo sapiens) (UniProt Q9NRA0).
T1 sequence (whole entry): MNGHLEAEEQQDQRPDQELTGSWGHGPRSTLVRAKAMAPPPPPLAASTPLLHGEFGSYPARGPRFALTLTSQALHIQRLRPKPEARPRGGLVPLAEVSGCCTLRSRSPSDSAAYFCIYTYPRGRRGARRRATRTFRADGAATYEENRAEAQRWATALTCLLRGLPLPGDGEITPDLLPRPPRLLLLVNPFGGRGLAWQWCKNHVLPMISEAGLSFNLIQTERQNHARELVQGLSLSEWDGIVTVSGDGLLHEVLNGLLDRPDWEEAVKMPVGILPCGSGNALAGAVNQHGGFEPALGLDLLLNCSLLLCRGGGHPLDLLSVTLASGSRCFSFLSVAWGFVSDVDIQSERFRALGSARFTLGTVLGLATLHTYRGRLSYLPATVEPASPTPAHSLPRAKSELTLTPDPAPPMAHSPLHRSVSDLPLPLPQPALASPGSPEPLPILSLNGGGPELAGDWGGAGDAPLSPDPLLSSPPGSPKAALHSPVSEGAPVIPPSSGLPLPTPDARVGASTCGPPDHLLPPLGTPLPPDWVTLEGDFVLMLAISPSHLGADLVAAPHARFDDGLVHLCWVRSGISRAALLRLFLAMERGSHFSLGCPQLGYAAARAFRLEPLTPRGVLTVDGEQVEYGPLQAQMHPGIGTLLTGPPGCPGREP
The following applies: at 0.1 µM.

Test [3] concerns the target T1, Sphingosine kinase 2 (Homo sapiens). The settings on record: at 1 µM.
Test [4] deals with Casein kinase II subunit alpha (Homo sapiens) (UniProt P68400). The following applies: at 0.1 µM.
Chain of Casein kinase II subunit alpha (Homo sapiens) (P68400 whole entry, looked up): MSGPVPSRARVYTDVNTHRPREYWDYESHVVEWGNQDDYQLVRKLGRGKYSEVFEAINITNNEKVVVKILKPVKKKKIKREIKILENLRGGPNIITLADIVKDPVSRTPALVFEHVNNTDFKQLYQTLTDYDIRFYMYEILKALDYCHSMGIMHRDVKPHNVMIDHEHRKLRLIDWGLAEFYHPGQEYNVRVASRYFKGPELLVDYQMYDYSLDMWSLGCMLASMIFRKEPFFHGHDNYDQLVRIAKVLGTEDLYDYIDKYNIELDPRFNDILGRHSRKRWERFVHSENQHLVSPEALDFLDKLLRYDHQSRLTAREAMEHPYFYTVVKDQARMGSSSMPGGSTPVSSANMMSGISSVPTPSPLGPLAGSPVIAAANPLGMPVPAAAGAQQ
Test [5] shares this target. The settings on record: at 1 µM.
Test [6] deals with T2, Inhibitor of nuclear factor kappa-B kinase subunit alpha (Homo sapiens) (UniProt O15111).
T2 sequence (whole entry): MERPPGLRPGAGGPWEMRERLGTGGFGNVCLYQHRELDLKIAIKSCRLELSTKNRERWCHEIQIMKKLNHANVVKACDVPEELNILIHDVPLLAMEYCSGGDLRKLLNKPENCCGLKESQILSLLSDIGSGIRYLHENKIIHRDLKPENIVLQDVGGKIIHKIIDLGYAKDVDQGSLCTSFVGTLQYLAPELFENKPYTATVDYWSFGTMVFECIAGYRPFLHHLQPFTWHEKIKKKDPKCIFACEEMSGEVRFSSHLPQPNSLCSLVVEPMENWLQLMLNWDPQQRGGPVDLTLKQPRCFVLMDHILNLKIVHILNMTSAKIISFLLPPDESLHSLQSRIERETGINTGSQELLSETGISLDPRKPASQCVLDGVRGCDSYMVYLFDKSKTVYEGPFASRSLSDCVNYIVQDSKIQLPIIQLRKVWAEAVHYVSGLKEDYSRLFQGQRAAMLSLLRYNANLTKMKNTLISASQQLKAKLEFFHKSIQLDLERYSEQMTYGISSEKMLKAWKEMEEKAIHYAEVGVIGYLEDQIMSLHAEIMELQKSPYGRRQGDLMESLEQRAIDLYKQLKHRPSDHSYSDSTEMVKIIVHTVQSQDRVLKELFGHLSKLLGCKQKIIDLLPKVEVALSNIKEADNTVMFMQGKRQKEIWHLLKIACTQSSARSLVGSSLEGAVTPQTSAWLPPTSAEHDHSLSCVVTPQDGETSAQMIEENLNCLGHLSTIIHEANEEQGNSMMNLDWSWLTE
The settings on record: at 0.1 µM.

The target of test [7] is T2, Inhibitor of nuclear factor kappa-B kinase subunit alpha (Homo sapiens). The settings on record: at 1 µM.
The target of test [8] is T3, Inhibitor of nuclear factor kappa-B kinase subunit beta (Homo sapiens) (UniProt O14920).
T3 sequence (whole entry): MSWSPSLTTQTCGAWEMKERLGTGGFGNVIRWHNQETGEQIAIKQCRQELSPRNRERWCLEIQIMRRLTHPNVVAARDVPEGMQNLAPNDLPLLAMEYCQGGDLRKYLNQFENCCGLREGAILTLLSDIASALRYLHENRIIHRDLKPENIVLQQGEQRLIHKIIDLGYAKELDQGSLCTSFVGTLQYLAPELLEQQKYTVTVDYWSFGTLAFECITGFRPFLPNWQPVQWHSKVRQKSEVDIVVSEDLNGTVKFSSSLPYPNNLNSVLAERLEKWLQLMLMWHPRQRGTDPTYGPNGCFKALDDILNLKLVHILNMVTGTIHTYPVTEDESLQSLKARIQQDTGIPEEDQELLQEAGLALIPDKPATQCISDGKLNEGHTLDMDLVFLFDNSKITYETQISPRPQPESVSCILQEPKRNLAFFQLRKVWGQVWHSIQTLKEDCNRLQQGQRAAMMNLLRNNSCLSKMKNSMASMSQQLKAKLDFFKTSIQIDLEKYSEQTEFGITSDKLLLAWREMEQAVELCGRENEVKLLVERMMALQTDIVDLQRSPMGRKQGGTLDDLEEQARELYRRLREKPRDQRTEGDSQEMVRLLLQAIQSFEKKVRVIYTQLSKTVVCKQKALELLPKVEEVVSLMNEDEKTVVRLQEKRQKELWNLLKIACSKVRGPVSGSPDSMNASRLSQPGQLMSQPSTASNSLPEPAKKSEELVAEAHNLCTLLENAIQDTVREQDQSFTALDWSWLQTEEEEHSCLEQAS
The following applies: at 0.1 µM.

Test [9] has as its target T3, Inhibitor of nuclear factor kappa-B kinase subunit beta (Homo sapiens). The following applies: at 1 µM.
Test [10] addresses T4, Inhibitor of nuclear factor kappa-B kinase subunit epsilon (Homo sapiens) (UniProt Q14164).
T4 sequence (whole entry): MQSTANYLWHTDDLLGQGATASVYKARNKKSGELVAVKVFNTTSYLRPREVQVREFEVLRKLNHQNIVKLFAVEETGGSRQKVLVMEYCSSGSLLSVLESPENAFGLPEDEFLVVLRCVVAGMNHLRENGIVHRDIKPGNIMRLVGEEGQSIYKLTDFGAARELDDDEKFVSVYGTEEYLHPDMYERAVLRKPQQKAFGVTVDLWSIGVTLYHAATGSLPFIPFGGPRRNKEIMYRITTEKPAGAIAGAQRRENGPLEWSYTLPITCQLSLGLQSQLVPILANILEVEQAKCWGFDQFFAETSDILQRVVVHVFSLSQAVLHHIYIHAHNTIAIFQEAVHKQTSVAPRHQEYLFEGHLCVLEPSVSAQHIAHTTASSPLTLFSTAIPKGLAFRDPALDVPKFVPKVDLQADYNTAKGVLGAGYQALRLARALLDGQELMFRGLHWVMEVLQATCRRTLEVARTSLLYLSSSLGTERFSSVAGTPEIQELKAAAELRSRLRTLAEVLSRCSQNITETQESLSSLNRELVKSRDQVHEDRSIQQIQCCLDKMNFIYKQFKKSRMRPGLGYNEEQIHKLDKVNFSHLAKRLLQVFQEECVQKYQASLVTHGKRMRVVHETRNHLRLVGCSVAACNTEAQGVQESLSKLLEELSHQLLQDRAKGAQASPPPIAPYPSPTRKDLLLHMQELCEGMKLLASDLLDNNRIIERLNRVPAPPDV
The settings on record: at 0.1 µM.

Test [11] concerns the target T4, Inhibitor of nuclear factor kappa-B kinase subunit epsilon (Homo sapiens). The following applies: at 1 µM.
Test [12] has as its target T5, Serine/threonine-protein kinase Nek1 (Homo sapiens) (UniProt Q96PY6).
T5 sequence (whole entry): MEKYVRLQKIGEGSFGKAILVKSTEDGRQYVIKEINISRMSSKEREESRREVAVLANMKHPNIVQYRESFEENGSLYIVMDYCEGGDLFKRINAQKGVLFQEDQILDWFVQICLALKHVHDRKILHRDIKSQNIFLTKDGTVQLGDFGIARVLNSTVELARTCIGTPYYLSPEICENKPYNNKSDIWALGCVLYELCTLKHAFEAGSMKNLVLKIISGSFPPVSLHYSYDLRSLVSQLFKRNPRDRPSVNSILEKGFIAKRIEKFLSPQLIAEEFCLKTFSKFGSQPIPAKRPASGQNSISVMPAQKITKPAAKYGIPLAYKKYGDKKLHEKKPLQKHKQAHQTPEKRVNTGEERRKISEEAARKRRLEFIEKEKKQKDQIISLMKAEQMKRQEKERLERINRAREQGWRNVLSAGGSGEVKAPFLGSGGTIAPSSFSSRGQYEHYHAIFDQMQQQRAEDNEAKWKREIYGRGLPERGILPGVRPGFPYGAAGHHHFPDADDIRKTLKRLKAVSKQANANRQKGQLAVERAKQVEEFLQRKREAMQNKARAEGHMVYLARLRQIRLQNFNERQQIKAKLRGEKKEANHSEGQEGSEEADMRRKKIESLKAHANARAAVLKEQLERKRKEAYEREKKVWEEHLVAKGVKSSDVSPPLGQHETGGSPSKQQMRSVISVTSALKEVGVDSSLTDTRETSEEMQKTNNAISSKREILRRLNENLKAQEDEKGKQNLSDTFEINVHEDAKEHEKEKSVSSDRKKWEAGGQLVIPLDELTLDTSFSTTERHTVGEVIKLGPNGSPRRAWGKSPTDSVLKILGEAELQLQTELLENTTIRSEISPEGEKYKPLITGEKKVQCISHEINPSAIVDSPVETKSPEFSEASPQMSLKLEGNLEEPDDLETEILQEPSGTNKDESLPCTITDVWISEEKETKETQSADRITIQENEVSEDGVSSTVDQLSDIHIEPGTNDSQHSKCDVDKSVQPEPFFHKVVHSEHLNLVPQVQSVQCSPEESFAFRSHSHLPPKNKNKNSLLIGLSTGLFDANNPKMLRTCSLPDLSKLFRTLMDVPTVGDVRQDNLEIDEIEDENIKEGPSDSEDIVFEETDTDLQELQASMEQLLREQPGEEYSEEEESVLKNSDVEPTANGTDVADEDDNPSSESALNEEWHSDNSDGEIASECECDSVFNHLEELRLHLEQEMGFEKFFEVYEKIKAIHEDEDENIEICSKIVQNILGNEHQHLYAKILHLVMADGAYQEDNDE
The settings on record: at 0.1 µM.

Test [13] deals with T5, Serine/threonine-protein kinase Nek1 (Homo sapiens). The settings on record: at 1 µM.
The target of test [14] is T6, Serine/threonine-protein kinase Nek2 (Homo sapiens) (UniProt P51955).
T6 sequence (whole entry): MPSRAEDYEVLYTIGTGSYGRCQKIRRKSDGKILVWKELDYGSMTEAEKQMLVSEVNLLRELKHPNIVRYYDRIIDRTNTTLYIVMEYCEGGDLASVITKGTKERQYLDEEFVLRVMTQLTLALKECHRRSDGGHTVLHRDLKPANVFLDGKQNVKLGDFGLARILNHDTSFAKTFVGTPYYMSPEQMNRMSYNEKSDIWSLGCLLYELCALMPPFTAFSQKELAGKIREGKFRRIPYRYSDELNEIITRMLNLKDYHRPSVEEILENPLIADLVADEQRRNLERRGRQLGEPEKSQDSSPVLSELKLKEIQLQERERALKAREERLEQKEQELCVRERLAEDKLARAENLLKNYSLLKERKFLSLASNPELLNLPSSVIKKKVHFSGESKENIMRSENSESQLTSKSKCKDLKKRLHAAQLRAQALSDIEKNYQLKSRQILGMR
The following applies: at 0.1 µM.

For test [15], the target named is T6, Serine/threonine-protein kinase Nek2 (Homo sapiens). The following applies: at 1 µM.
Test [16] concerns the target Serine/threonine-protein kinase Nek6 (Homo sapiens) (UniProt Q9HC98). The following applies: at 0.1 µM.
For test [17] the target is unchanged. The following applies: at 1 µM.
The target of test [18] is Serine/threonine-protein kinase Nek7 (Homo sapiens) (UniProt Q8TDX7). The settings on record: at 0.1 µM.
Chain of Serine/threonine-protein kinase Nek7 (Homo sapiens) (Q8TDX7 whole entry, looked up): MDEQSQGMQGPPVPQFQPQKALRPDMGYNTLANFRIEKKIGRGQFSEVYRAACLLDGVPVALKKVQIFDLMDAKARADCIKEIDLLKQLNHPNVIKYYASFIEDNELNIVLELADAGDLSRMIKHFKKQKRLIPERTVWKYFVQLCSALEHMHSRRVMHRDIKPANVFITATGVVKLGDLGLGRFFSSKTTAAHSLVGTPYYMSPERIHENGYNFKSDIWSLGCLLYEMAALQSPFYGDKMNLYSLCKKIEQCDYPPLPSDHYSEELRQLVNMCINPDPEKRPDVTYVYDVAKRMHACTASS
Test [19] shares this target. The following applies: at 1 µM.
Test [20] concerns the target T7, Serine/threonine-protein kinase Nek9 (Homo sapiens) (UniProt Q8TD19).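 Note: reported value is the mean percent inhibition of NEK9.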
T7 sequence (whole entry): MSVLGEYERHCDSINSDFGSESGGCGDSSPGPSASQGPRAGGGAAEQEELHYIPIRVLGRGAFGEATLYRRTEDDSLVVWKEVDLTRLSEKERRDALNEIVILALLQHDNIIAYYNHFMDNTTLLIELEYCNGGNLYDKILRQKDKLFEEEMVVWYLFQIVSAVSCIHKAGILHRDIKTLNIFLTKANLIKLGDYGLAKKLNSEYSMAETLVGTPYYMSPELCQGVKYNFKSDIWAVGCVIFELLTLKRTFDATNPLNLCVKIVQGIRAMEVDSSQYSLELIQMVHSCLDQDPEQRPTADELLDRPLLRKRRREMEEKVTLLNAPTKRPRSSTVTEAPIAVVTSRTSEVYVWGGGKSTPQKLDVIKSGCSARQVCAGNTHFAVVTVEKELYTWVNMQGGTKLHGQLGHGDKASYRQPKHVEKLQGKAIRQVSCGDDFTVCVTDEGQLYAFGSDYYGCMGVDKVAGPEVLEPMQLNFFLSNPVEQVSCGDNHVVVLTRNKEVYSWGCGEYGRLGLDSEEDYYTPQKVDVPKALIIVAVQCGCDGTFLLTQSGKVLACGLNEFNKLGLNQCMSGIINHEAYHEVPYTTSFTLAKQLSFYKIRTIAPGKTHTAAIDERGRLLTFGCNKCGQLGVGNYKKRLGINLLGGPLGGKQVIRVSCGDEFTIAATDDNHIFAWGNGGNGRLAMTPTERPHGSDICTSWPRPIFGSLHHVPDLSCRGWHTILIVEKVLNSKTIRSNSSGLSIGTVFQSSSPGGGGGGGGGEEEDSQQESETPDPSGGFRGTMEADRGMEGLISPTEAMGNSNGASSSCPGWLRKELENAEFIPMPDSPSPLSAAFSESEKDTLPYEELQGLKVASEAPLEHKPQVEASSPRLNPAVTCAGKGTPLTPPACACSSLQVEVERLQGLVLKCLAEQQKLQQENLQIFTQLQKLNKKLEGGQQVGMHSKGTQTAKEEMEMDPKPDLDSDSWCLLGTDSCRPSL
The settings on record: at 0.1 µM.

Chain of Serine/threonine-protein kinase Nek6 (Homo sapiens) (Q9HC98 whole entry): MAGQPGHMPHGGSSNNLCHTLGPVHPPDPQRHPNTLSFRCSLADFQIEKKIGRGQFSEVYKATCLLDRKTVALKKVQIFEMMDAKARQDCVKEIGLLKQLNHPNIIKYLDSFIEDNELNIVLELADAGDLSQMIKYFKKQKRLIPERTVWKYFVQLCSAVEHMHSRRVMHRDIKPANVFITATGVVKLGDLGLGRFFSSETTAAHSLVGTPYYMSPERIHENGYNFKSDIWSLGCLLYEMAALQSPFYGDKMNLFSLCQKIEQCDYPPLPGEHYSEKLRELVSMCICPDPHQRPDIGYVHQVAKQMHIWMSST
Chain of Sphingosine kinase 1 (Homo sapiens) (Q9NYA1 whole entry): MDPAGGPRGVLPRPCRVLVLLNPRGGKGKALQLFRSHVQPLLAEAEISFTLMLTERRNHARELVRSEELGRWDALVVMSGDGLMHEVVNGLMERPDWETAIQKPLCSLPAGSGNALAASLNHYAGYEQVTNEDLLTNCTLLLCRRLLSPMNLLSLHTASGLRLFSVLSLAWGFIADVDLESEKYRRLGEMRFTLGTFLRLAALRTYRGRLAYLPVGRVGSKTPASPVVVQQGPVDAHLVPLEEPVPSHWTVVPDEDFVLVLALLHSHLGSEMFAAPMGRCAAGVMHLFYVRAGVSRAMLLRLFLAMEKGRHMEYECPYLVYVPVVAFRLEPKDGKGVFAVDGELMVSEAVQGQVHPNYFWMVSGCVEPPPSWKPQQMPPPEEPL

By inhibition is commonly meant the drop in the measured response relative to a control, in per cent. As for `CCn1cc(-c2ccnc3[nH]ccc23)c(-c2cccc(NC(=O)Nc3ccc(OCc4ccccc4)cc3)c2)n1`, the inhibition in test [1] was -4.04%; in test [2], -0.83%; in test [3], -0.59%; in test [4], 9.36%; in test [5], -1.27%; in [6], 1.99%. For the same compound, the inhibition in test [7] was -6.8%; in test [8], 4.3%; in test [9], 5.23%; in test [10], -4.18%; in [11], 3.46%; in test [12], 1.35%. Also, the inhibition in [13] was 0.82%; in [14], 0.4%; in test [15] it was -1.01%; in test [16], -0.55%; in [17] it was -0.07%; in test [18], -1.04%. The inhibition was -5.21% in test [19] and 3.07% in [20].
